Bioassay records: PubChem, several laboratories
Compounds with a hit are over-represented: about 3.4% of the library has one in this group of screens.
Mcl1 Bid PPI – Mcl-1/Bid binding inhibitors, primary screen, biochemical, TR-FRET, 1536-well; 220,000 compounds, 0.97% hits; inhibition, % at 21.7 µM; Induced myeloid leukemia cell differentiation protein Mcl-1 (Homo sapiens), Q07820; TR-FRET Mcl-1/Bid-Dy647 peptide binding;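 active = compounds that cut the binding signal by more than half at the single screening dose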;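 note: His-tagged Mcl-1 with europium anti-His antibody binding Bid BH3 peptide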
Target sequence (Q07820 whole entry, looked up): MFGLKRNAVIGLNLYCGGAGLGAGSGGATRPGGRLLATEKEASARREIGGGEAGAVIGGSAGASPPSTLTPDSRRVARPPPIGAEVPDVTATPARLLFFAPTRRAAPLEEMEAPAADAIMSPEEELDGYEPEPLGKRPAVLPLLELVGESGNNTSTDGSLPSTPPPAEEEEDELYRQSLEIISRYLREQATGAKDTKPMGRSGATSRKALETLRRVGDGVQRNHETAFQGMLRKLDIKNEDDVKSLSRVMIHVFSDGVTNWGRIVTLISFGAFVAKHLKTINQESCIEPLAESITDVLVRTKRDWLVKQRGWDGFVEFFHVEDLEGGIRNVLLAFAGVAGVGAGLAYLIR
eIF4E-4G inh – eIF4E–eIF4G protein interaction inhibitors, primary screen, biochemical, uHTS, TR-FRET, eIF4GI fragment; Eukaryotic translation initiation factor 4E (Mus musculus) + Eukaryotic translation …; TR-FRET eIF4E-eIF4GI(517-606) binding, 2 h; inhibition, % at 21.7 µM; 220,000 compounds, 0.37% hits; AID 782, 2007
Bim-Mcl-1 – inhibitors of Bim peptide binding to Mcl-1, primary screen, biochemical, bead-based flow cytometry, multiplex; inhibition, % at 10 µM; Bim peptide-Mcl-1 binding; 190,000 compounds, 0.1% hits; AID 1009, 2008; in the data active = inhibition above about 40%
14-3-3 Bad PPI – inhibitors of 14-3-3 zeta/Bad binding, primary screen, biochemical, TR-FRET, bovine 14-3-3 zeta. inhibition, % at 21.7 µM. 220,000 compounds, 0.71% hits. 14-3-3 protein zeta/delta (Bos taurus), P63103. TR-FRET 14-3-3zeta/Dy647-pBad peptide displacement, 1 h. AID 781, 2007;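 active = inhibition above about 70%, limit read from the data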
Target sequence (P63103 whole entry, looked up): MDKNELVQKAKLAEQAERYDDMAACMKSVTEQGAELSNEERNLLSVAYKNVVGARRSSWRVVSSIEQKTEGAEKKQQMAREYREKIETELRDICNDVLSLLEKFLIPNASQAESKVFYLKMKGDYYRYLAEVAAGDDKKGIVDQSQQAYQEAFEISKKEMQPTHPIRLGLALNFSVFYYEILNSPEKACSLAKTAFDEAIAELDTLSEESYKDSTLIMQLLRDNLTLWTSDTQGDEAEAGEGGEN
p47phox inh – p47phox/p22phox peptide binding inhibitors, primary screen, biochemical, uHTS, NADPH oxidase regulatory subunit. Neutrophil cytosol factor 1 (Homo sapiens), P14598. inhibition, % at 24.7 µM. 220,000 compounds, 0.53% hits. AID 1274, 2008. fluorescence polarization, 2 h
Mcl1-Noxa inh – Mcl-1/Noxa binding inhibitors, primary screen, biochemical, TR-FRET, 1536-well; inhibition, % at 21.7 µM; TR-FRET Mcl-1/Noxa peptide binding, 2 h; AID 1022, 2008; 220,000 compounds, 1.5% hits;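 active = compounds that cut the protein-peptide binding signal by more than 50% relative to plate controls in a single-dose test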;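 note: His-tagged Mcl-1 with rhodamine Noxa BH3 peptide and terbium anti-His antibody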
Of the large screens only hits and unclear results are named; the others gave an inactive call; [ ] = another dose, or the depositor's remark.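 Rule for the calls, unless noted: active = inhibition above about 30% (limit read from the data); inactive = the rest.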

CCOC(=O)N1CCN(CC(=O)N2CCC(C(N)=O)CC2)CC1	none
COc1ccc(N(CC(=O)Nc2ccccc2C(N)=O)S(=O)(=O)c2ccc(C)c([N+](=O)[O-])c2)cc1	none
CCN(c1ccc(NC(=O)CCNC(=O)c2ccco2)cc1)C(C)C	Mcl1-Noxa inh 75
O=C(Nc1nc(=S)ss1)c1ccc(Cl)cc1Cl	14-3-3 Bad PPI 80
O=C1N=c2ccc(Br)cc2=C1c1sc(=S)n(NS(=O)(=O)c2ccccc2)c1O	Mcl1 Bid PPI 52, Mcl1-Noxa inh 83
CCSc1ccccc1C(=O)NCc1ccc(S(N)(=O)=O)cc1	Mcl1-Noxa inh 53
O=C(Nc1ccc(Cl)c(Cl)c1)Nc1nc(-c2ccccc2)cs1	Mcl1-Noxa inh 51.1
CCC1=C(OC(=O)N(CC)CC)N2C(=O)OC(=NCC3CC3)[C@]2(Cc2ccccc2)[C@H]2C1=CC[C@H]1C(=O)NC(=O)[C@H]12	none (no result: Bim-Mcl-1)
COc1ccc(CCNC(=O)C23CCC(C)(C(=O)O2)C3(C)C)cc1OC (stereo not given)	none
COc1ccc(NC(=S)N2CCN(c3ncccn3)CC2)c(OC)c1	none (no result: Bim-Mcl-1)
COC(=O)C1CCN(C2CC(=O)N(c3cc(C)cc(C)c3)C2=O)CC1 (stereo not given)	none
O=C(c1cc2nc(-c3ccc(Cl)cc3)cc(C(F)(F)F)n2n1)N1CCOCC1	none
Cc1cc(C)cc(N(CC(=O)NC2CCC(C)CC2)S(=O)(=O)c2c(C)noc2C)c1 (stereo not given)	Mcl1 Bid PPI 89
Cc1ccc(OC2=NS(=O)(=O)c3ccccc32)cc1	none
CN(C(=O)c1ccc(COc2ccccc2Br)o1)c1ccccc1	none
CN(C)Cc1nc2ccccc2c(=O)n1Cc1nc(-c2cccc([N+](=O)[O-])c2)cs1	14-3-3 Bad PPI 98
O=C(O)Cn1cnc2c(=S)nc[nH]c21	Mcl1 Bid PPI 99 (no result: Bim-Mcl-1)
Cn1nc(C(F)(F)F)c(-c2ccc(F)cc2)c1NC(=O)c1cccnc1	none (no result: Bim-Mcl-1)
Cc1ccc(-c2c(=O)n(OCc3ccccn3)c3ccccc3[n+]2[O-])cc1	none
Cc1cc(NS(=O)(=O)c2ccc(Cl)cc2)nn1CC(=O)NCc1ccco1	p47phox inh 55
O=C(Nc1ccc2nc(-c3cccs3)c(-c3cccs3)nc2c1)N1CCOCC1	none
O=C(NCC1CCCO1)C1CCCCN1S(=O)(=O)c1ccc(F)cc1 (stereo not given)	p47phox inh 36 (no result: eIF4E-4G inh, 14-3-3 Bad PPI)
CCOC(=O)C1(Cc2cccc(OC)c2)CCCN(Cc2c(C)nn(C(C)C)c2C)C1 (stereo not given)	eIF4E-4G inh 97.1 (no result: Bim-Mcl-1)
O=C(Cc1ccccc1)NCCc1ccc(Cl)cc1Cl	none
Cc1cc(NC(=S)N(Cc2ccc(Br)cc2)Cc2ccc(C(=O)O)cc2)ccc1Cl	none
CCC(C)N1CNc2c(c(=O)[nH]c(=S)n2-c2cccc(C)c2)C1 (stereo not given)	none
Cc1ccc(S(=O)(=O)N(C)CC(=O)O/N=C(\N)c2ccc([N+](=O)[O-])cc2)cc1	none
O=C(Nc1ccc2nc(-c3ccco3)c(-c3ccco3)nc2c1)NC1CC1	eIF4E-4G inh 40.8[fluorescence artefact?], Mcl1-Noxa inh 102.3
CC(C)NC(=O)c1cc(-c2cccs2)on1	14-3-3 Bad PPI 71
Cn1cnnc1SCC(=O)N/N=C/c1ccc(OCC(N)=O)cc1	none (no result: Bim-Mcl-1)
O=C(c1ccc2nc(-c3ccco3)c(-c3ccco3)nc2c1)N1CCN(c2ccccc2)CC1	Mcl1-Noxa inh 52
Clc1ccc(OCCCNCc2ccccc2)c(Br)c1	Mcl1 Bid PPI 70.3
Cc1ccc2nc(N3C(=O)C(O)=C(C(=O)c4cc5ccccc5o4)C3c3cccs3)sc2c1 (stereo not given)	Mcl1-Noxa inh 70
COc1cccc(NS(=O)(=O)c2ccc3c(c2)C2C=CCC2C(c2ccc(C(=O)O)cc2)N3)c1 (stereo not given)	Mcl1-Noxa inh 97
O=C(/C=C/c1ccc(Br)cc1)c1ccc(NC(=O)c2ccco2)cc1	14-3-3 Bad PPI 77[fluorescence artefact?]
CCN(CC)C(=O)C1CCCN(Cc2ccccc2C(F)(F)F)C1 (stereo not given)	14-3-3 Bad PPI 71
Cc1cnc(NC(=O)CSc2nc3ccccc3s2)s1	none
Cc1cccc(NC(=O)CN2C(=O)N/C(=C/c3ccc(C)s3)C2=O)c1	none
O=C(Nc1ccc2c(c1)OCO2)c1n[nH]c(=O)c2ccccc12	none (no result: Bim-Mcl-1)
CC(CN1CCN(C)CC1)OC(=O)c1ccccc1 (stereo not given)	14-3-3 Bad PPI 71
Cc1cccc(CS(=O)(=O)Cc2ccc(C(=O)O)o2)c1	Mcl1-Noxa inh 56
COc1ccc(/C=N/NC(=O)CNC(=O)COc2ccccc2)cc1	none
O=C(/C=C/c1ccncc1)c1ccc(NC(=O)c2ccccc2F)cc1	Mcl1 Bid PPI 52, p47phox inh 30
COC(=O)c1cc2n3ccccc3c(C)c(-c3ccccc3)c-2c1C(=O)OC	p47phox inh 53
O=C1NC(=Nc2ccc(Cl)cc2)/C(=C/c2ccco2)S1	Mcl1 Bid PPI 57, 14-3-3 Bad PPI 81[fluorescence artefact?], Mcl1-Noxa inh 66
COCCCNC(=O)c1ccc(CS(=O)(=O)Cc2cccc(C)c2)o1	none
CCOC(=O)N1CCN(CC(=O)c2ccc3c(c2)CCN3C(C)=O)CC1	p47phox inh 48.9
CC(C)Cc1c2c([nH]c(=S)c1C#N)CCCC2	Mcl1-Noxa inh 50.9
N#CC(=C=[N-])c1nc2ccccc2nc1-[n+]1cccc(NC(=O)c2cccs2)c1	p47phox inh 48.5 (no result: Bim-Mcl-1)
C=CCNCCCOc1ccc(Cl)cc1Br	Mcl1 Bid PPI 76.5
N/C(Cc1ccc(Cl)c(Cl)c1)=N\OC(=O)c1ccc(Br)o1	none (no result: Bim-Mcl-1)
CCOC(=O)c1cnn(Cc2ccccc2)c1N	none
COc1cc(CN2CCC(C(=O)NC3CCCC3)CC2)ccc1O	14-3-3 Bad PPI 77
CCCS(=O)(=O)NCc1ccc2c(c1)cc(C)n2C	none
CC(=O)C1=C(c2ccccc2)NC(=S)NC1c1ccc(O)c(O)c1 (stereo not given)	Mcl1-Noxa inh 52
COc1ccc(Nc2ncnc3c2oc2ccccc23)cc1	none
Cc1nn(-c2ccccc2)c2c1C(c1ccc(O)c(O)c1)N1C(=N2)C(Nc2ccccc2)=Nc2ccccc21 (stereo not given)	none
O=C(CN1CCCCC1)Nc1ccccc1Oc1ccccc1	none (no result: Bim-Mcl-1)
CCOC(=O)c1c(CSC(=N)N)n(-c2ccc(Br)cc2)c2cc(Br)c(OC(C)=O)cc12	eIF4E-4G inh 37[fluorescence artefact?], 14-3-3 Bad PPI 96[fluorescence artefact?], p47phox inh 93, Mcl1-Noxa inh 65
CC(=O)c1sc2nc(CSc3nnnn3-c3ccccc3)[nH]c(=O)c2c1C	eIF4E-4G inh 31, Mcl1-Noxa inh 96
